CF NFkB inh = inhibitors of cystic fibrosis induced NF-kB; KKLEB NF-kB-GFP reporter, PAF-induced, GFP fluorescence overnight; inhibition, % at 5 µM; 0.86% of 360,000 active; AID 588850;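 active = at least 50% inhibition at 5 µM, scaled per plate between neutral and stimulator controls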;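 note: PAF is a Pseudomonas aeruginosa culture filtrate used as stimulus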
KKLEB cytotox = counter-screen for CF NF-kB inhibitors: cytotoxicity | KKLEB CF airway cells viability, ATPlite luminescence, overnight; hits give low values; cells stimulated with P. aeruginosa culture filtrate | activity change (cytotoxicity), % at 5 µM | 0.36% of 360,000 active;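 active = corrected activity change at or below -50% at 5 µM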
Peg3 prom inh = Peg3 promoter activity inhibition; HeLa PEG-Prom luciferase reporter, luminescence, overnight; inhibition, % at 20 µM; 1.7% of 360,000 active; AID 588405;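 active = inhibition of at least 50% at 20 µM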
TWEAK-Fn14 inh = blocks TWEAK-Fn14 interaction in a reporter cell assay | TWEAK-stimulated Fn14 reporter cells, luciferase luminescence, 8 h | inhibition, % at 10 µM | 2% of 360,000 active | AID 1159606; in the data active = inhibition above about 50%
HIF-2a block = blocks HIF-2a reporter activity; 786-0 RCC cells HIF-2a reporter, luciferase luminescence, overnight; inhibition, % at 18.8 µM; 0.72% of 360,000 active; AID 624352;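 active = inhibition of the luminescence signal of 40% or more relative to plate controls, in a single-dose primary screen at 18.75 µM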
TROY NFkB inh = inhibitors of TROY-dependent NF-kB signaling | 0.98% of 360,000 active | AID 1347056 | inhibition, % at 10 µM | Q293 LMP1-TROYcd NF-kB luciferase reporter, 4 h;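 active = compounds whose plate-normalised and pattern-corrected inhibition of the luciferase reporter signal at the single screening dose is 50% or more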
Each line names hits and unclear results; the compound was inactive in the other large screens; ! = a repeat was not active. Sampled rows, rich in hits. Any-hit rate of the full collection: about 4%.

O=C(Nc1cccc(Cl)c1N1CCCCC1)c1ccc(N2CCOCC2)c([N+](=O)[O-])c1	CF NFkB inh 65.4, KKLEB cytotox -67.8
CC(C)(C)Nc1ncnc2c1cnn2-c1ccccc1	TROY NFkB inh 51
COc1ccc2[nH]c(C(=O)N3CCC(n4nccc4NC(=O)C4CC4)CC3)c(C)c2c1	none
O=C(Nc1ccc(NC(=O)c2ccco2)cc1)c1ccc2c(c1)OCO2	TWEAK-Fn14 inh 68 (no result: TROY NFkB inh)
CN1C2=NCCN2C(=O)c2cc(Cl)ccc21	none
Cc1ccc2nc(Cl)c(C3CC(c4ccco4)=NN3S(C)(=O)=O)cc2c1 (centres undefined)	none
Cn1ccnc1-c1ccc(-c2nccn2C)cc1	none
Cc1nn(C)c(C)c1CN(C)C(=O)c1nn2c(c1Br)NC(c1cccs1)CC2C(F)(F)F (centres undefined)	none
CCOC(=O)c1c(C)oc2c1c(C=NCc1ccccn1)c(O)c1ccccc12	none
N=c1oc2ccccc2cc1C(=O)Nc1ccccc1	TWEAK-Fn14 inh 78
CC1CCN(S(=O)(=O)N2CCN(C(=O)c3ccc4c(c3)OCO4)CC2)CC1	none
NNC(=O)c1cccc(COc2ccccc2Br)c1	none
CC(C)(C)C(=O)c1c(N)[nH]c(C(=O)c2ccccc2)c1-c1ccccc1Br	none (no result: CF NFkB inh, KKLEB cytotox, Peg3 prom inh)
O=C(CSc1nc2ccccc2c(=O)n1CC1CCCO1)NCCc1ccccc1 (centres undefined)	none
CC(C)n1ncc2c(C(=O)Nc3cccc(C#N)c3)cc(C3CC3)nc21	TWEAK-Fn14 inh 54, TROY NFkB inh 59
Cc1cc(C(=O)CSc2n[nH]c(N)n2)c(C)n1-c1ccc2c(c1)OCO2	none
Cc1ccccc1NC(=O)COC(=O)CC1CCCC1	none
CCCCN(C)CC(O)Cn1cc(/C=C/C(=O)c2ccc(C)cc2)c2ccccc21 (centres undefined)	Peg3 prom inh 100.2
O=C1c2ccccc2C(=O)c2c(NCCCN(CCO)CCO)cccc21	Peg3 prom inh 59
CCc1ccc(C2=NN(c3ccc(S(N)(=O)=O)cc3)C(c3ccc(F)cc3)C2)cc1 (centres undefined)	Peg3 prom inh 67.0
Cc1[nH]n(-c2ccccc2)c(=O)c1N=Nc1ccc(C(=O)O)cc1	none
CCOC(=O)CNC(=O)CSc1nnc(NC(=O)c2ccc(S(=O)(=O)N3CCOCC3)cc2)s1	none
COc1cc(OC)cc(C(=O)N2CCN(c3ccc(N4CCOCC4)nn3)CC2)c1	none
O=C(CSc1nc2ccccc2c(=O)n1CCCN1CCOCC1)Nc1ccc(Br)cc1	none
O=C(NCCCN1CCCC1)Nc1ccc(F)cc1	none
Cc1ccc(C(=O)Nc2cccc(C(F)(F)F)c2)cc1NC(=O)c1csc(-c2ccncc2)n1	none
COc1ccc(-n2c(N)c(C(=O)NCc3ccco3)c3nc4ccccc4nc32)cc1	TWEAK-Fn14 inh 65.6
COc1cc2[nH]c3c(N4CCN(c5ccc(Cl)cc5)CC4)ncnc3c2cc1OC	none
COc1ccc(-n2cc(C(=O)c3ccccc3O)cn2)cc1	TWEAK-Fn14 inh 61
CCOC(=O)c1c(C)oc2c1c(C=NCC1CCCO1)c(O)c1ccccc12 (centres undefined)	TROY NFkB inh 68.9
CC(C)N1CCc2c(sc(NC(=O)c3ccc(S(=O)(=O)N4CCCCC4C)cc3)c2C(N)=O)C1 (centres undefined)	Peg3 prom inh 68
CC(C)c1ccc(-c2nnn(CCC(=O)O)n2)cc1	TWEAK-Fn14 inh 87, HIF-2a block 89
O=C(Nc1ccc(-c2nc3ccccc3o2)cc1)C1CCCO1 (centres undefined)	none
CCOC(=O)c1cnc2ccc(Cl)cc2c1NCCN(C)C	Peg3 prom inh 59
O=C(NCC1COc2ccccc2O1)c1cc2ccccc2o1 (centres undefined)	TWEAK-Fn14 inh 81 (no result: TROY NFkB inh)
C=C(C)COc1ccc2c(c1)CCC1C2CCC2(C)C(=O)C(=NO)CC12 (centres undefined)	CF NFkB inh 63.6, Peg3 prom inh 70.6
Cc1c(-c2cccc(Cl)c2)nc2ccccc2c1C(=O)NC1CC1	none
CC(C)c1ccccc1NC(=O)COC(=O)CCN1C(=O)/C(=C\C=C\c2ccccc2)SC1=S	TWEAK-Fn14 inh 72.0, HIF-2a block 81.6
COc1ccccc1C(=O)Nc1c[nH]c(=O)[nH]c1=O	Peg3 prom inh 64
CC(C)(C)c1ccc(C(=O)Nc2nnc(Cc3c[nH]c4ccccc34)s2)cc1	none
COc1ccc(Nc2ncc(C(=O)O)c3ccccc23)cc1	none
CCOCCCNC(=O)c1ccc(OC2CCN(C(C)=O)CC2)c(OC)c1	none

Screens (PubChem BioAssay)
